# Results as given in PubChem BioAssay (NCATS).
# Where “and” joins values, the source holds several entries; their conditions need not be identical. Equal values may be shown once. Results filed as inconclusive are left out. A call without a number means that no potency is given here. Calls of active or inactive are those of the source. Calls follow the shape of the dose curve; as a rule, active = well fitted cell-killing curve with a large enough effect; inconclusive = small, poorly fitted or top-dose-only effect, or effect the other way; inactive = no such curve, though single readings can be large or run the other way.
# Experiment: Viability qHTS for spleen associated tyrosine kinase inhibitor (SYKi) naive MV4-11 cells (AID 1963823); also: nearly all actives have a fitted effect of over 40% in size
# Details: MV4-11 AML viability, CellTiter-Glo luminescence, 72 h; series mostly up to 45 µM
# Excerpt: Department of Medicine, Hematology/Oncology
# University Hospital Frankfurt, Germany.
# Trials have shown promising clinical activity of the selective SYK inhibitor entospletinib in patients with high expressing HOXA9/MEIS1 acute leukemias. As the development of resistance mechanisms is a common problem in the use of targeted drugs, we performed a chemical library screen to identify drug sensitivities in SYK inhibitor resistant AML cells. […] Glucocorticoids are potent immunosuppressants which work in part by inhibiting the transcription of cytokine genes.
# Described herein is a viability screen to look for activity in the SYK inhibitor naive cell line against four NCATS compound libraries (MIPE 5.0, NPC, NPACT, and Kinase) totaling 11372 compounds. Active hits were reacquired for confirmation and further secondary assay testing.
# SEQUENCE No. (e.g., 1, 2, 3, etc.); […] (e.g., Cells, Incubation, Reagent, etc.); VALUE; DESCRIPTION.
# 1; Media; 2uL; white, solid-bottom Corning assay plate.
# 2; Compounds; 23nL; Echo acoustic dispenser.
# 3; Cell; 5uL; 500 cells per well.
# 4: Incubation; 72hr; 37 C, 5% CO2, 95% humidity.
# 5; Reagent; 3uL; CellTiter-Glo reagent (Promega).
# 6; Incubation; 10min; room temperature.
# 7; Detection; Luminescence; ViewLux plate reader (PerkinElmer).
# NOTES (numbers refer to Sequence numbers above
# 1. Quantitative high-throughput screening (qHTS) of small molecule compounds was conducted on naive SYKi MV4-11 cell line.
# 2. Twenty-three nanoliter of small molecule compounds were added to each assay plates using the Echo acoustic dispenser (Beckman Coulter).
# 3. Cells were seeded into the assay plates at a final density of 500 cells in 5uL of media per well using the Multi-drop Combi dispenser.
# 4. Plates were covered with stainless steel gasketed lids and incubated for 72 hours at standard cell culture conditions.
# 5. Viability was assessed by adding 3uL of CellTiter-Glo detection reagent (Promega).
# 6. Plates were covered with gasket lids and incubated for 10 minutes at room temperature.
# 7. Luminescence was measured on a ViewLux plate reader (PerkinElmer).
# Potency is read from the fitted curve at half-maximal effect.
SMILES,Potency,viability (% of control)
Cc1nc(C#Cc2ccnc(Cl)c2)c(C)n1-c1ccc(OC(F)(F)F)cc1,20.6 µM (active),–
CC1(C)CCC(c2ccc(Cl)cc2)=C(CN2CCN(c3ccc(C(=O)NS(=O)(=O)c4ccc(N[C@H](CCN5CCOCC5)CSc5ccccc5)c(S(=O)(=O)C(F)(F)F)c4)cc3)CC2)C1,116 nM (active) and 332 nM (active),–
COc1ccc2c(c1)c(CC(=O)OCC(=O)O)c(C)n2C(=O)c1ccc(Cl)cc1,inactive,–
c1ccc2c(Oc3nc(Nc4ccc(N5CCOCC5)cc4)c4ncn(C5CCCCC5)c4n3)cccc2c1,1.84 µM (active) and 2.35 µM (active),–
Cc1cc(C)nc(NS(=O)(=O)c2ccc(NC(=S)NC(=O)COc3ccc(Br)cc3Cl)cc2)n1,inactive,–
CO[C@H]1/C=C/O[C@@]2(C)Oc3c(C)c(O)c4c(O)c(c5c(c4c3C2=O)=NC2(CCN(CC(C)C)CC2)N=5)NC(=O)/C(C)=C/C=C/[C@H](C)[C@H](O)[C@@H](C)[C@@H](O)[C@@H](C)[C@H](OC(C)=O)[C@@H]1C,18.6 µM (active),–
C=C1CCC2C(C)(COC(C)=O)CCCC2(C)C1CCC(C)CC(=O)O (stereo not given),inactive,–
C[C@@H](NC(=O)C(=O)c1c[nH]c2ccc([N+](=O)[O-])cc12)c1ccccc1,inactive,–
CN(C)c1ccc(Nc2nc(N)n(C(=O)c3c(F)cccc3F)n2)cc1,3.66 µM (active),–
Cc1ccc(-c2c(-c3nn(C)c4ncnc(N5CC[C@H](N6CCCCC6)C5)c34)cnn2C)cc1,inactive,–
CC[C@]12CCCN3CCc4c(n(c5ccccc45)[C@@](O)(C(=O)OC)C1)[C@@H]32,inactive,–
CC(=O)SC[C@@H](Cc1ccccc1)C(=O)NCC(=O)OCc1ccccc1,inactive,–
CC(=O)OCC1=C[C@@H]2OC(=O)C3=CO[C@@H](O[C@@H]4O[C@H](CO)[C@@H](O)[C@H](O)[C@H]4O)[C@H]1[C@@H]32,inactive,–
O=c1ccc2ccc(OCCCCN3CCN(c4cccc5sccc45)CC3)cc2[nH]1,10.3 µM (active),–
Cc1cc([C@@H](C)Nc2ccccc2C(=O)O)c2nc(N3CCOCC3)cc(=O)n2c1,5.01 µM (active) and 5.25 µM (active),–
COc1cc2c(cc1OC)C(=O)CC2,inactive,–
CNC(=O)Nc1ccc(-c2nc(N3CC4CCC(C3)O4)c3cnn(C4CCC5(CC4)OCCO5)c3n2)cc1,0.0742 µM (active),–
CO[C@@H]1[C@@H](OC)[C@H](C)[C@@](O)(CC(=O)O)O[C@H]1[C@H](C)[C@H]1O[C@@]2(CC[C@@](C)([C@H]3CC[C@@](C)([C@@H]4O[C@@H]([C@H]5O[C@](C)(O)[C@H](C)C[C@@H]5C)C[C@@H]4OC4C[C@H](OC)[C@@H](OC)[C@H](C)O4)O3)O2)C[C@H](O)[C@H]1C (stereo not given in full),0.376 µM (active),–
CC1(C)CC[C@]2(C(=O)O[C@@H]3O[C@H](CO)[C@@H](O)[C@H](O)[C@H]3O)CC[C@]3(C)C(=CCC4[C@@]5(C)CC[C@H](O[C@@H]6O[C@H](C(=O)O)[C@@H](O[C@@H]7O[C@H](CO)[C@@H](O)[C@H](O)[C@H]7O)[C@H](O)[C@H]6O)C(C)(C)C5CC[C@]43C)C2C1 (stereo not given in full),–,78.7% [at 9.25 µM] (inactive)
O=C(c1cncc(Br)c1)N1CCC(N2CCCC2)CC1,inactive,–

SMILES,Potency,viability (% of control)
CCCCCCOc1cc2c(cc1N(C)c1ncc(C(=O)O)cn1)C(C)(C)CCC2(C)C,23.1 µM (active),–
C[C@]12CCC(=O)C=C1CC[C@@H]1[C@@H]2[C@@H](O)C[C@@]2(C)[C@H]1CC[C@]2(O)C(=O)CO,inactive,–
O=S(=O)(O)c1ccc2cc(N=Nc3cc(S(=O)(=O)O)c4cccnc4c3O)ccc2c1,inactive,–
C[C@H]1[C@H](C)CC[C@]2(C(=O)O)CC[C@]3(C)C(=CCC4[C@@]5(C)C[C@@H](O)[C@H](O)C(C)(C)C5CC[C@]43C)[C@H]12 (stereo not given in full),inactive,–
COc1ccc(CCC(=O)c2c(O)cc(O)cc2O[C@@H]2O[C@H](CO)[C@@H](O)[C@H](O)[C@H]2O)cc1,7.96 µM (active),–
O=C(N[C@@H](c1ccccc1)[C@@H]1CCCCN1)c1cccc(C(F)(F)F)c1Cl,16.6 µM (active),–
C=C[C@H]1[C@H](O[C@@H]2O[C@H](CO)[C@@H](O)[C@H](OC(=O)/C=C/c3ccc(O)c(OC)c3)[C@H]2O)OC=C2C(=O)OCC[C@]21O,inactive,–
Cc1ccc(O)c(-n2nc3ccccc3n2)c1,inactive,–
CC(=O)O[C@H](C[C@@H](C)[C@H]1C(=O)[C@H](O)[C@@]2(C)[C@@H]3CCC4C(C)(C)[C@@H](O[C@@H]5OC[C@H](O)[C@H](O)[C@H]5O)CC[C@@]45C[C@@]35CC[C@]12C)[C@@H]1OC1(C)C (stereo not given in full),inactive,–
CC(C)(F)CC(NC(c1ccc(-c2ccc(S(C)(=O)=O)cc2)cc1)C(F)(F)F)C(=O)NC1(C#N)CC1 (stereo not given),inactive,–
O=C1NC(O)CCN1[C@@H]1O[C@H](CO)[C@H](O)[C@H]1O (stereo not given in full),inactive,–
C[C@@H]1O[C@@H](OC2C(O[C@H]3[C@H](O[C@H]4CC[C@@]5(C)C(CC[C@]6(C)C5CC=C5C7CC(C)(C)CC(O)[C@]7(C)CC[C@]56C)C4(C)C)O[C@H](C(=O)O)[C@@H](O)[C@@H]3O)OC(CO)C(O)C2O)[C@H](O)[C@H](O)[C@H]1O (stereo not given in full),–,84.2% [at 9.25 µM] (inactive)
OC1(c2ccc(Cl)cc2)CCNCC1,inactive,–
Cc1c[nH]c2ncnc(N3CCC(CN)(C(=O)Nc4cccc(OC(=O)N(C)C)c4)CC3)c12,517 nM (active) and 662 nM (active),–
O=C(CO)N1CCC(c2[nH]nc(-c3ccc(Cl)cc3)c2-c2ccncn2)CC1,2.31 µM (active),–
CC1(C)CC[C@]2(C(=O)O[C@@H]3O[C@H](CO)[C@@H](O)[C@H](O)[C@H]3O)CC[C@]3(C)C(=CCC4[C@@]5(C)CC[C@H](O[C@@H]6O[C@H](C(=O)O)[C@@H](O)[C@H](O)[C@H]6OC6OC(CO)C(O)C(O)C6O)C(C)(C)C5CC[C@]43C)[C@@H]2C1 (stereo not given in full),–,89.4% [at 9.25 µM] (inactive)
CC1(C)CCC(C)(C)c2cc([C@@H](O)C(=O)Nc3ccc(C(=O)O)cc3F)ccc21,4.11 µM (active),–
Cc1onc(C(=O)N2CCN(C(c3ccc(Cl)cc3)c3ccc(Cl)cc3)CC2)c1[N+](=O)[O-],4.11 µM (active),–
CC1CC(O)C2(OC1=O)OC1C(O)C3C4CCC5CC(OC6OC(CO)C(O)C(O)C6OC6OC(C)C(O)C(O)C6O)CCC5(C)C4CCC3(C)C1C2C (stereo not given),inactive,–
CC(C)NC(=O)C1CCC(n2c(NC(=O)c3ccc(F)cc3)nc3ccc(CN4CCC(C(C)(C)O)CC4)cc32)CC1 (stereo not given),1.02 µM (active),–
